Reference: PubChem BioAssay AID1851 (National Center for Advancing Translational Sciences (NCATS), 2009)
Out of some 16,000 compounds screened, about 4,000 (25%) were called active. Not shown: some 26% with an inconclusive outcome. The call rests on the fitted dose curve; in most records, active means well fitted curve in the direction sought with a large enough effect; inconclusive means small, poorly fitted or top-dose-only effect, or effect the other way; inactive means no such curve, though single readings can be large or run the other way. Not all results are given here.

Biological target: Cytochrome P450 2C9 (Homo sapiens) (UniProt P11712)
Sequence (P11712 whole entry, looked up): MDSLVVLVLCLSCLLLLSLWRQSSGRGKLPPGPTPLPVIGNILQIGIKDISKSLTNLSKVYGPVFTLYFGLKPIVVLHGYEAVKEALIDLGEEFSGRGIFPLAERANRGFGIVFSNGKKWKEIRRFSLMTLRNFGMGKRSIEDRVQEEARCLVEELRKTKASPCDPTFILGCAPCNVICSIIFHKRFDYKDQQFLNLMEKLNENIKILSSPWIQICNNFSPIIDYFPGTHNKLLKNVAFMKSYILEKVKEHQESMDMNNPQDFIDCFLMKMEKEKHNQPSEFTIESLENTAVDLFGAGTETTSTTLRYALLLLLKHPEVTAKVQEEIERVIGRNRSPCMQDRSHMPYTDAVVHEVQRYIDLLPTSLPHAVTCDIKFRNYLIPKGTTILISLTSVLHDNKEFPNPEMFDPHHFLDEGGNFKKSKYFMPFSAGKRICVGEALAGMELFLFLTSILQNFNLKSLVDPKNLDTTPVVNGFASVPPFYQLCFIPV
Assay: Cytochrome panel assay with activity outcomes
Conditions: recombinant CYP, pro-luciferin dealkylation, luminescence, p450-cyp2c9; series mostly up to 57.1 µM
On the % scale 0 is the no-effect control and ±100 the full control effect.

Compound | activity, negative = inhibition | AC50
N#CC(CC(=O)O)=C(c1ccccc1)c1ccccc1 | -16.4% [at 11.4 µM] (inactive) | 
Cn1cc(-c2nc3cnc(N4CCNCC4)nc3n(C3CC3)c2=O)c2ccccc21 |  | 3.98 µM (active)
O=c1c2ccc(Cl)cc2nc(-c2cccc(C(F)(F)F)c2)n1O |  | 5.01 µM (active)
O=C(c1ccncc1)N1CCC2(CC1)CN(C(c1ccccc1)c1ccccc1)C2 |  | 10 µM (active)
CC(C)CN1CCC2(CC1)CCN(C(=O)c1cccn1C)CC2 |  | inactive
CC(=O)N1CCC2(CC1)CN(c1ccccc1)C2 |  | inactive
N[C@H](C(=O)O)c1nn[nH]n1 |  | inactive
CCOC(=O)n1c(=O)n(Cc2c(Cl)cccc2Cl)c2ccccc21 |  | 3.98 µM (active)
CCN(CC)C(=O)CSc1nc2ccc(NC(=O)CSc3nnc(COc4ccccc4C)n3C)cc2s1 |  | 1.58 µM (active)
Cc1ccc(NC2c3ncccc3C(=O)N2Cc2ccc(F)cc2)cc1 (stereo unspecified) |  | 15.8 µM (active)
CS(=O)(=O)N1CCC2(CCCN(C(=O)Nc3cccc(F)c3)C2)CC1 |  | inactive
Cc1cccc(C(CC(=O)N2CCCC2)c2ccccc2)c1O (stereo unspecified) |  | 3.98 µM (active)
O=C1C=C(Nc2ccc(Cl)cc2)CC(c2ccc(Cl)cc2)C1 (stereo unspecified) |  | 10 µM (active)
CN1C(=O)C[C@H](c2ccccc2)C1=O |  | inactive
COCC(=O)N1CCC2(CCCN(Cc3ccccc3OC)C2)CC1 |  | inactive
C[C@@H](CN1CCC(Cc2ccccc2)CC1)[C@@H](O)c1ccc(O)cc1 |  | inactive
CC(C)CN1CCCC2(CCN(C(=O)c3cccc(F)c3)CC2)C1 |  | inactive
Cc1cc(OC(=O)c2ccc(Cl)cc2)cc(=O)n1C |  | 25.1 µM (active)
Cc1ccc(-n2nc3c(c2NC(=O)c2cccs2)CSC3)cc1 |  | 3.55 µM (active)
CCC/C=C(\CCC)C(NC(=O)OCC(C)C)c1ccc(C(=O)OC)cc1 (stereo unspecified) |  | 3.98 µM (active)
CC1=NNC(=S)NCCCN2CCN(CCCNC(=S)NN=C(C)C=NNC(=S)NCCCN3CCN(CCCNC(=S)NN=C1)CC3)CC2 | 5.77% [at 11.4 µM] (inactive) | 
Cc1ccc(S(=O)(=O)N[C@H]2COC(=O)[C@@H](C)COC(=O)[C@H](C)NC(=O)C/C=C\[C@H]2C)cc1 | 10.1% [at 11.4 µM] (inactive) | 
O=C(O)c1cc(=O)c2c(Cl)cc(Cl)cc2[nH]1 |  | inactive
c1ccc(-c2noc(-c3ccc4ccccc4c3)n2)cc1 |  | inactive
COc1ccccc1CN(Cc1cc2cc3c(cc2[nH]c1=O)OCCO3)Cc1nnnn1Cc1ccco1 |  | 12.6 µM (active)
COc1ccc(Oc2ncc3nc(-c4cccs4)c(=O)n(C)c3n2)cc1 |  | 3.16 µM (active)
